Hits are enriched below; roughly 21% of the tested compounds scored in any of these assays.
Pf growth 48h – P. falciparum growth inhibition at 48 hours (one generation); P. falciparum luciferase growth in erythrocytes, 48 h; 310,000 tested, 5.9% active; Potency, µM (top dose mostly 28.7 µM), without a hit: top-dose activity change, negative = inhibition, hits mostly inhibitors; further: potency means the concentration at half of the fitted maximal effect; on the % scale 0 is the no-effect control and ±100 the full control effect
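Compounds are pin-transferred into medium, infected erythrocytes (2% hematocrit, 0.1% parasitemia final) are added, and plates sit one parasite generation at 37 C in 5% CO2. Detection reagent is then added and luminescence measured.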
CHX counter – counter-screen for Shiga toxin inhibitors: cycloheximide protein synthesis inhibition. AID 2314. 300,000 tested, 12% active. max response, %. cell reporter, cycloheximide protein synthesis inhibition counterscreen; in the data active means max response mostly above about 13%, no sharp cut-off; inactive means mostly below about 14%; further: read at 38.3 µM for the half of the compounds with a filed dose; 0% is about no effect
Shiga inhibitor – blocks Shiga toxin action in Vero cells | Vero cells, Shiga toxin protein synthesis inhibition reporter | inhibition, % at 38.7 µM | 290,000 tested, 9.2% active | AID 2315; in the data active means inhibition mostly above about 28%, no sharp cut-off; inactive means mostly below about 43%; further: 0% is about no effect
Pf growth 96h – P. falciparum growth inhibition at 96 hour, primary screen for plastid delayed-death inhibitors. P. falciparum luciferase reporter growth, 96 h. Potency, µM (top dose mostly 28.7 µM), for the others: at the top dose activity change, negative = inhibition, actives largely listed as inhibitors. 320,000 tested, 6.9% active. AID 504834; further: potency means the concentration at half of the fitted maximal effect; on the % scale 0 is the no-effect control and ±100 the full control effect
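Cell-based qHTS: luciferase-tagged P. falciparum in erythrocytes (2% hematocrit, 0.05% parasitemia final) incubated with compounds for 96 hours, 37 C, 5% CO2; luciferase detection reagent then added and luminescence measured.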
Sm TGR block – S. mansoni TGR enzyme inhibition | purified TGR, DTNB reduction, TNB absorbance 405 nm | Potency, µM (series often up to 114 µM), inactives show at the top dose activity change, negative = inhibition, actives largely listed as inhibitors | 360,000 tested, 3% active | AID 485364; further: potency means the concentration at half of the fitted maximal effect; on the % scale 0 is the no-effect control and ±100 the full control effect; nearly all actives have a fitted effect of over 60% in size
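TGR 20 nM + NADPH 100 uM (dispensed conc.), cpd preinc 15 min RT; start with NADPH (500 uM addition) then DTNB (15 mM addition). Kinetic TNB absorbance, 405 nm filter. Four-parameter Hill fit across titration.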
NS1 inh – blocks influenza NS1 protein function; Potency, µM (doses to about 46.1 µM), inactives show at the top dose activity, positive = more growth; 270,000 tested, 0.4% active; AID 2326; calls by dose curve; further: potency means the concentration at half of the fitted maximal effect; actives are rising curves; nearly all actives have a fitted effect of over 50% in size
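S. cerevisiae expressing influenza A NS1, grown in glucose, washed, then diluted 1:100 into pH 6.0 -URA galactose medium with 23 nl compound. Growth recovery read as OD600; NS1-free strain serves as control.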
* hit, by the source's call; u = inconclusive; x = no result given; + = active, no number; [ ] = remark or other dose. Unless noted, the call rests on the fitted dose curve; in most records, active means well fitted curve in the direction sought with a large enough effect; inconclusive means small, poorly fitted or top-dose-only effect, or another doubt; inactive means no such curve, though single readings can be large; an effect the other way counts as inactive or inconclusive.

SMILES | Pf growth 48h | CHX counter | Shiga inhibitor | Pf growth 96h | Sm TGR block | NS1 inh
O=C(N/N=C/c1ccncc1)c1ccc(NS(=O)(=O)c2cccs2)cc1 | 7% | 9 | 25 | 32%[5.75 µM] | 2% | x
CCCc1nc2oc3c(NCCCN(C)C)ncnc3c2c2c1CCCC2 | 9.3µM* | -6 | -43 | 13µM* | 11% | 2%
Cc1cc(/C=C2/C(=O)NN(c3ccccc3)C2=O)c(C)n1-c1ccc(O)cc1 | 16% | 18 | 13 | 23% | -1% | 29%
CC(=O)Nc1ccc(S(=O)(=O)N2CCC(NC(=O)C(Cc3cccc(F)c3)NC(C)=O)CC2)cc1 (stereo not drawn) | -1% | -9 | -6 | u | 45µM* | 3%
COCCN(CCOC)C(=O)C1CCN(c2ccc(S(=O)(=O)N3CCOCC3)cc2[N+](=O)[O-])CC1 | u | x | x | u | 7% | x
C#CC1(O)C=CC2C3CCC4=CC(=O)CCC4C3CCC21CC (stereo not drawn) | u | -2 | -6 | 8.5µM* | 0% | -8%
O=P(c1ccccc1)(c1ccccc1)C(c1ccccn1)P(=O)(c1ccccc1)c1ccccc1 | u | 1 | 8 | 9.3µM* | 8% | -1%
CC(C)(C)c1ccc(C(=O)NC(=S)Nc2nc3c(s2)CCCC3)cc1 | 136% | 69* | 113* | 86% | -2% | 4%
Cc1ccc(C2C=NN(c3ccccc3)C2=O)cc1 (stereo not drawn) | 6.6µM* | 18* | 29* | u | 0% | 5%
CC1C(=O)C(C)C(c2ccc(Br)cc2)NC1c1ccc(Br)cc1 (stereo not drawn) | u | -9 | -5 | 3.7µM* | -6% | -39%
COc1cc(OC)cc(-c2c(-c3ccc(F)cc3)c3cc(-c4cccc5[nH]ccc45)ccc3n2C)c1 | u | x | x | u | 0% | x
CC(Oc1ccc(Cl)cc1)c1ccnn1S(=O)(=O)c1ccc(Cl)cc1 (stereo not drawn) | u | 0 | 22 | 5% | -7% | -32%
CC(=O)OCCSc1c(-c2ccccc2)c2cc(Cl)ccc2[nH]c1=O | 4% | 3 | -19 | 36% | 6% | 8%
CCOc1ccc(C(=O)NCC(=O)NCCCSc2ccccc2)cc1OCC | -15% | -1 | -4 | 15µM* | 4% | 17%
CN=C(Nc1cc(Cl)ccc1Cl)SC1CC(=O)N(c2ccc(C(=O)OC)cc2)C1=O (stereo not drawn) | u | -2 | 2 | 58% | 1% | -26%
COC(=O)c1ccc(NC(=O)C(=O)N2CCN(C(=S)Nc3cccc(OC)c3)CC2)cc1 | 2% | 11 | 5 | -14% | -1% | 3%
CCOC(=O)C1CCN(C(=O)NS(=O)(=O)c2ccc(C)cc2)CC1 | 7% | 6 | -13 | 19% | -11% | x
CCOC(=O)c1ccc(NC(=O)C2=C(C)Nc3nc(CCCO)nn3C2c2ccc(OC)cc2)cc1 (stereo not drawn) | u | 44* | 66* | u | -1% | 2%
Cc1ccccc1Cn1ccc(-c2ccc3c(c2)OCO3)n1 | 85% | 60* | 74* | 108% | 12% | 3%
N#Cc1ccc(C(=O)Nc2nnc(-c3ccco3)o2)cc1 | u | 13 | 37 | u | 0% | x
Cn1c(O)c(/C=N/N2CCOCC2)c(=O)n(C)c1=S | 13µM* | 2 | -1 | 36% | -8% | -1%
COc1ccc(C(=O)/C=C/Nc2ccc(S(=O)(=O)Nc3cccc(C(C)=O)c3)cc2)cc1 | u | 39* | 93* | u | 2% | -5%
CN(C)C1NC(=O)c2cc(-c3ccccc3)sc2N1 (stereo not drawn) | 125% | 17* | 31 | 5% | -1% | -16%
COc1ccc(C2C3C=CCC(c4cccc(-c5ccc(C)cc5)c4)C3C(=O)N2Cc2ccccc2)cc1Cl (stereo not drawn) | 12µM* | -8 | -5 | u | -9% | -12%
O=C(CCN1CCCCC1)c1ccccc1 | x | 16 | 0 | -9% | 0% | 14%
SMILES | Pf growth 48h | CHX counter | Shiga inhibitor | Pf growth 96h | Sm TGR block | NS1 inh
CN1CCc2nc(NC(=O)COc3ccc(C#N)cc3)sc2C1 | 4% | 6 | 34 | -15% | 4% | x
CCc1cc2c(cc3c(=O)n(CC(=O)NC4CCC(C)CC4)ncn32)s1 (stereo not drawn) | x | x | x | x | 5% | x
Cc1nc(S/C(=C/c2ccc(-c3cc(Cl)ccc3C)o2)C(=O)O)n[nH]1 | 37% | 29* | 103* | 42% | u | 5%
CCSc1nc(-c2cccc(Cl)c2)nc2c1Cc1c(CO)cnc(C)c1O2 | x | x | x | x | -27% | x
Cc1[nH]n(-c2ccccc2)c(=O)c1N=Nc1ccc2c(c1)OCO2 | 198% | 32* | 115* | 54% | -4% | x
CCN(CC)S(=O)(=O)c1ccc(N=Nc2c(C)[nH]n(C(N)=S)c2=O)cc1 | -21% | 40* | 73* | 2% | -25% | -4%
Cc1ccc(S(=O)(=O)n2c(C)nc3ccccc32)cc1 | 34% | 2 | x | u | 11% | -21%
CSc1nnc(-c2ccc(S(=O)(=O)N3CCOCC3)cc2)n1C | 3% | -2 | -3 | 10% | 1% | 0%
COc1ccc(Cl)cc1NC(=O)CCC(=O)N1CCOc2ccccc21 | x | x | x | x | 11% | x
Cc1ccc2c(c1)nnn2C1CCN(C(=O)C23CC4CC(CC(C4)C2)C3)CC1 | u | -3 | -1 | 13µM* | -4% | 5%
COc1ccc(CCNC(=O)Cn2nnc(C(=O)Nc3ccc(Br)cc3)c2N)cc1OC | 15% | 31* | 19 | 25% | -3% | -6%
Cc1oc(-c2ccc(Cl)cc2)nc1CN1CCCC(C(=O)NCCCN2CCOCC2)C1 (stereo not drawn) | u | -3 | -3 | 97% | 79µM* | -3%
COc1ccccc1C(=O)NC(=O)COc1ccc([N+](=O)[O-])cc1 | 2% | x | x | 21% | -5% | x
CCc1nn2c(=O)cc(COC(=O)CNC(=O)c3ccccc3)nc2s1 | x | x | x | x | -1% | x
COc1cccc(NC(=O)CCC(=O)N2Cc3ccccc3Oc3ncccc32)c1 | x | x | x | x | 1% | x
CCCC(=O)Nc1sc(C(=O)Nc2cccc(N)c2)c(C)c1C(=O)OC | 59% | 51* | 59* | 13% | -1% | 3%
COc1cccc(C(=O)Nc2nc(-c3ccc4c(c3)OCO4)cs2)c1 | 1% | 3 | 16 | 1% | 1% | -2%
COc1ccc(-c2ccc3c(n2)sc2c(=O)[nH]c(=O)[nH]c23)cc1OC | 15% | 17 | 4 | 81% | 1% | x
CCOC(=O)[C@@H]1[C@H]2COc3ccc(Br)cc3[C@H]2N2C(=O)N(c3cccc(F)c3)C(=O)[C@]12C | u | -3 | -3 | 13µM* | 19% | -2%
COc1ccc(S(=O)(=O)NCCc2cn3ccsc3n2)cc1OC | x | x | x | x | 40µM* | x
COC(=O)c1ccccc1NC(=O)Cn1c(=O)n(CCC(=O)NCc2ccc3c(c2)OCO3)c(=O)c2ccccc21 | x | x | x | x | -1% | x
O=C(Nc1cccc2ccccc12)N1CCOCC1 | 9% | 1 | -3 | 0% | 6% | 7%
O=C(N/N=C/c1cc2c(cc1Br)OCO2)c1cccnc1 | 0% | 14 | 31 | -19% | 6% | x
CCOC(=O)Cc1csc(NC(=O)CCCC(=O)O)n1 | 32% | 1 | -4 | 48% | 8% | -2%

Source: PubChem BioAssay (National Center for Advancing Translational Sciences (NCATS))
